# Only some compounds are listed: those with a hit (about 1.9% of all), similar ones and a draw of the others.
# PTHR1 agonist = activates the human parathyroid hormone receptor PTHR1; HEK293 GP2 PTHR1 cells, GloSensor cAMP luminescence, 1 h; Potency, µM (titrated, usually from 115 µM), for the others: at the top dose activation, hits mostly activators; 410,000 tested, 0.075% active; AID 743266; also: potency is read from the fitted curve at half-maximal effect; nearly all actives have a fitted effect of over 55% in size
# Target sequence (Q03431 whole entry, looked up): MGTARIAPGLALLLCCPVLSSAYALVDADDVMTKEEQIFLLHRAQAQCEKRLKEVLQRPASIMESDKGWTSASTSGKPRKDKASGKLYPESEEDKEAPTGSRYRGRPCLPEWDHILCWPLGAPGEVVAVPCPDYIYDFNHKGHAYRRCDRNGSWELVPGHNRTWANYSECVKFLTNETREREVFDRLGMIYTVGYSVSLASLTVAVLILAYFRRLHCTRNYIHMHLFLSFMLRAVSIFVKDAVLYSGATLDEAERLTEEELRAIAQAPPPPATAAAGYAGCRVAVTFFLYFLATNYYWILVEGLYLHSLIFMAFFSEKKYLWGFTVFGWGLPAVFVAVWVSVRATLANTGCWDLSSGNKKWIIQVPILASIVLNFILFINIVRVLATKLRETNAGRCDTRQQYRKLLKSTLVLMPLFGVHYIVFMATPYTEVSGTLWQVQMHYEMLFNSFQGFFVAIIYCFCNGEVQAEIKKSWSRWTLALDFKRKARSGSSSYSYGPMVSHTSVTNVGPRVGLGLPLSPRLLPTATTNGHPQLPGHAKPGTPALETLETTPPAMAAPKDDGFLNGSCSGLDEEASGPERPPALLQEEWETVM
#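 HEK-293-derived GP2 cells expressing PTHR1 and a GloSensor cAMP reporter, 3,000/well, plated overnight, given luciferin plus IBMX (each 0.5 mM as added) for 1 h at 37 °C, then compound for 1 h at 37 °C. Luminescence was read after 15 min at room temperature.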
# TDP43 rescue = TDP-43 toxicity inhibition in yeast; TDP-43 expressing yeast growth rescue, BacTiter-Glo, 24 h; Potency, µM (series often up to 46.1 µM), for inactives: at the top dose growth rescue (activation), actives largely listed as activators; 410,000 tested, 1.8% active; AID 652104; also: potency is read from the fitted curve at half-maximal effect; % of control where 0% means no effect; nearly all actives have a fitted effect of over 50% in size
#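 In this qHTS, compounds that restore growth of yeast expressing TDP-43 appear as activators. Cells (OD600=0.02, galactose medium, raffinose-pregrown) are incubated with compound 24 hr at 30 deg C and growth is quantified by BacTiter-Glo.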
# Abeta rescue = compounds reversing amyloid beta toxicity in yeast. yeast expressing A-beta42, growth rescue, OD600, 48 h; response scale: 0% DMSO, 100% iron-clioquinol control. Potency, µM (doses to about 46.1 µM), actives largely listed as activators. 410,000 tested, 0.063% active. AID 1347071; also: potency is read from the fitted curve at half-maximal effect; nearly all actives have a fitted effect of over 55% in size
#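 Yeast A-beta toxicity model in growth medium with pinned compounds, 48 h at 30 C; growth read as absorbance at 600 nm. Normalized to FeCl3/clioquinol equimolar mix (positive) and DMSO (negative).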
# LDHA inh = LDHA (human) enzyme inhibition; P00338; purified LDHA, NADH/diaphorase-resazurin fluorescence; stronger effect = lower value; activity change, % (values are at about 110 or 230 µM); 480,000 tested, 0.15% active; in the data active = activity change below about -30%; inconclusive = mostly about -25% to -30%;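 also: plate controls were DMSO wells for no effect and wells without enzyme for full effect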
#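 LDH5 2 nM; NADH 0.06 mM, pyruvate 0.2 mM; 200 mM Tris pH 7.4, EDTA, Tween-20; 5 min RT. Detection: diaphorase 0.133 mg/mL + resazurin 37 µM, fluorescence ex540/em590 at 0 and 20 min; normalized to enzyme-free and DMSO wells.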
# aSyn rescue = alpha-synuclein toxicity inhibition in yeast; 370,000 tested, 0.14% active; AID 652106; Potency, µM (highest dose often 46.1 µM), for the others: at the highest dose growth rescue (activation), most hits filed as activators; Yeast expressing alpha-synuclein, growth rescue, BacTiter-Glo, 24 h; also: potency is read from the fitted curve at half-maximal effect; % of control where 0% means no effect; nearly all actives have a fitted effect of over 65% in size
#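 Galactose-induced alpha-syn yeast (OD600=0.02, raffinose-pregrown) + pinned cpd, 24 hr, 30 deg C; growth by BacTiter-Glo luminescence. Growth restoration scores as activation.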
# FUS yeast rescue = FUS proteinopathy suppression in yeast | AID 1347120 | 390,000 tested, 0.24% active | Potency, µM (series often up to 76.6 µM), most hits filed as activators | S. cerevisiae FUS-expressing, growth rescue, OD600, 24 h;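 also: potency is read from the fitted curve at half-maximal effect; plate controls were DMSO vehicle for no effect and reference control for full effect; nearly all actives have a fitted effect of over 55% in size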
#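 Compound concentration series was pinned onto galactose-induced FUS-expressing yeast seeded at OD 0.005. Plates sat 24hr at 30C; absorbance at 600 nm gave growth. DMSO served as background control.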
# Active calls of the source: *; i = inactive; ? = inconclusive; . = no result shown; [ ] = another dose, or the depositor's remark. Unless noted, calls follow the shape of the dose curve; as a rule, active = well fitted curve in the direction sought with a large enough effect; inconclusive = small, poorly fitted or top-dose-only effect, or another doubt; inactive = no such curve, though single readings can be large; an effect the other way counts as inactive or inconclusive.
SMILES,PTHR1 agonist,TDP43 rescue,Abeta rescue,LDHA inh,aSyn rescue,FUS yeast rescue
O=C(c1cc(F)ccc1F)C1CCN(CCc2ccncc2)CC1,.,.,.,-4,.,.
COC(=O)c1ccc(COc2cccc3ccccc23)o1,.,.,.,68,.,.
COc1ccc(OC)c(Nc2nc(-c3cccs3)cs2)c1,i,16µM*,i,1,8%,i
CN(CCc1noc(COc2cccc(C(F)(F)F)c2)n1)C(=O)c1cccc(Cl)c1,.,.,.,-4,.,.
O=C(Nc1nccs1)C1CCN(S(=O)(=O)c2c(Cl)cccc2Cl)CC1,-53%[57.5 µM],14µM*,?,-7,5%,i
O=C(NCCc1ccc(C(F)(F)F)cc1)c1cccnc1,.,.,.,-4,.,.
CC1(c2cc([N+](=O)[O-])cc([N+](=O)[O-])c2)CC(C)(C)N(C(=O)c2ccccc2)c2ccccc21 (stereo not given),i,25µM*,i,1,-15%,i
COc1cccc(-c2nc(SCC(=O)Nc3ccc4c(c3)OCCO4)c(-c3ccc(C)cc3)[nH]2)c1,1%,20µM*,i,-6,.,?
Fc1ccccc1NC(=S)NCCc1ccccn1,.,.,.,-4,.,.
COC(=O)[C@@]12CCCCN1[C@H](c1ccc(SC3CCCCC3)c(OC)c1)[C@@H]1C(=O)N(C)C(=O)[C@@H]12,-1%,20%,i,4,?,i
OCCCCC#Cc1c(-c2ccsc2)sc2ccccc12,i,14µM*,i,-2,-34%,i
CC(=O)Nc1ccc(C2=CC(=O)C[C@H](c3ccc(Cl)cc3)C2)cc1,-48%,35µM*,i,1,2%,?
CC(CCc1ccccc1)NC(=O)c1nnc(Cc2ccc(Cl)cc2)o1 (stereo not given),-6%,22µM*,i,-2,27%,i
CC(Cc1cccs1)NC(=S)Nc1ccc(F)cc1 (stereo not given),-19%,-18%[0.397 µM],13µM*,-6,0%,i
COCCn1c(C)cc(C(=O)C(=O)Nc2nnc(COc3ccc(C)cc3)s2)c1C,.,.,.,-11,.,.
CC1=CC2=NC(=O)/C(=C\c3cccn3CCOc3cc(C)ccc3C)C(=N)N2O1,-3%,16µM*,i,-7,5%,i
O=C(Nc1ccc2nc(N3CCN(C4CCCCC4)CC3)cc(C(=O)O)c2c1)c1ccccc1F,.,.,.,23,.,.
O=C(CCc1ncc(-c2ccc(F)cc2)o1)NCCc1ccccc1,.,.,.,4,.,.
Clc1nnc(NC2CCCCC2)c(Cl)c1Cl,-29%,22µM*,i,-9,?,i
Cc1ccccc1OCC(O)Cn1c(Br)nc2c1c(=O)n(C)c(=O)n2C (stereo not given),i,27%,i,-7,2%,i
CC(=O)NC1CC2CCCC(C1)N2S(=O)(=O)c1cccc(F)c1 (stereo not given),-2%,-5%,i,6,-1%,32µM*
COC(=O)Cn1c(Br)nc2c1c(=O)n(C)c(=O)n2C,.,.,.,-35*,.,.
Cc1nc2ccc3nc(C)sc3c2s1,.,.,.,17,.,.
CCc1ccccc1NC(=O)c1cc2sccc2n1C,-2%,13µM*,i,-8,-1%,i
COc1ccc(NC(=O)Oc2ccccc2)cc1Cl,i,18µM*,i,-1,10%,i
SMILES,PTHR1 agonist,TDP43 rescue,Abeta rescue,LDHA inh,aSyn rescue,FUS yeast rescue
COc1ccc(NC(=O)COC(=O)/C=C/c2cccs2)c(OC)c1,-3%,14%,i,-5,0%,i
COC(=O)C1=NN(C(=O)c2ccc(C)cc2)C(O)(c2ccc(Cl)cc2)C1 (stereo not given),0%[57.5 µM],?,i,-1,11µM*,?
O=C(OCc1nc2ccsc2c(=O)[nH]1)c1ccc(Cl)nc1,-24%,?,i,-7,10%,i
Clc1ccc(OCc2nc(-c3ccccn3)n[nH]2)cc1,i,?,?,5,?,i
O=C(NCCS(=O)(=O)N1CCN(c2ccc(F)cc2)CC1)c1cccc(C(F)(F)F)c1,-12%,10µM*,?,-2,.,i
O=C1C=C(c2cccc(Cl)c2O)C[C@@H](c2ccc(Cl)cc2)C1,i,3.2µM*,i,6,-15%,?
Cc1cc2cc3c(cc2nc1SCC(=O)O)OCCO3,-17%[57.5 µM],9%,i,-1,-1%,i
Cc1ccc(-c2nn(-c3ccccc3)cc2C=C2C(=O)CC(C)(C)CC2=O)cc1,-36%[57.5 µM],-20%,i,-5,-1%,i
O=c1c2ccccc2oc2ccc(C#CC3(O)CCCCC3)cc12,-28%,20µM*,i,1,-12%,?
NC(Cc1ccc(Cl)cc1)c1csc(NC(=O)NCC2CCCCC2)n1 (stereo not given),-5%,?,i,-17,-43%,25µM*
O=C(COc1ccccc1)Nc1nnc(-c2ccccc2)o1,23%,?,?,-12,20µM*,i
O=C(N/N=C\c1ccc(Cl)s1)C1COc2ccccc2O1 (stereo not given),i,18µM*,?,0,1%,i
CC(=O)Nc1ccc(C(=O)N2c3ccccc3N=C(c3ccc4c(c3)OCO4)C2C(=O)NCc2ccccc2)cc1 (stereo not given),i,7%,i,-1,-11%,13µM*
O=C(NC(=S)Nc1ccccc1N1CCCCC1)c1cccs1,i,?,i,-2,-12%,i
CCCOc1ccc(F)cc1-c1cc(C(=O)Nc2ccc(OC)c(OC)c2)[nH]n1,-9%,?,i,0,1%,?
COc1ccc(-c2cc(C(F)(F)F)c3c(=O)n(-c4ccccc4)[nH]c3n2)cc1,-3%,8.9µM*,i,0,.,i
Cc1nc(Cn2cc(S(=O)(=O)N(C)C)ccc2=O)no1,.,.,.,-13,.,.
Cc1ccc(-c2csc3ncnc(Cl)c23)cc1,-13%,16µM*,i,1,3%,i
CC1CCC(NC(=O)c2ccc(CS(=O)(=O)c3c(Cl)cccc3Cl)o2)CC1 (stereo not given),-33%,35µM*,i,-5,.,i
Brc1ccc(-c2nnc(-c3cccs3)o2)o1,.,.,.,2,.,.
S=c1[nH]nc(-c2cc(-c3ccccc3)n[nH]2)n1/N=C/c1ccc(Cl)c(Cl)c1,i,7%,i,-42*,-1%,i
